Screening data deposited in PubChem BioAssay by National Center for Advancing Translational Sciences (NCATS).
KCNH2 WT inh: KCNH2 (human, wildtype) channel inhibition; Q12809; activity change, % at 1.84 µM; AID 720551; U2OS, BacMam KCNH2, thallium flux FluxOr; hits give low values; 340,000 compounds, 0.37% hits;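 active means maximum activity change below -70%; inconclusive means maximum activity change between -70% and -50%; inactive means maximum activity change above -50%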; further: on the % scale 0 is the no-effect control and ±100 the full control effect
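U2OS cells transduced with wild-type KCNH2 virus are loaded with FluxOr dye for 45 min, and thallium flux is measured in kinetic reads before and after stimulation buffer. Rate constants are normalized to DMSO controls.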
CXXC DNA block: inhibitors of human MLL CXXC domain-DNA interaction | MLL-CXXC / FITC-HOXA9 DNA fluorescence polarization | AID 2662 | Potency, µM (highest dose often 115 µM), without a hit: at the highest dose activity change, negative = inhibition, hits mostly inhibitors | 290,000 compounds, 0.037% hits; active means well fitted inhibition curve with a large enough effect in the polarisation, with a control signal flat, not every such curve was filed as active; inconclusive means small, poorly fitted or top-dose-only effect, or effect the other way, or a change in a side signal; inactive means no such curve, though single readings can be large or run the other way; the % refers to the polarisation; further: potency means the concentration at half of the fitted maximal effect
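Steps: dispense CXXC domain solution (7 uM) → pin compounds or unlabeled HOX-A9 DNA control → 5 min ambient → add FLSN-HOX-A9 solution (50 nM) → spin → 30 min ambient → fluorescence polarization. Tris pH 7.5/NaCl/DTT/BSA buffer.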
Menin MLL FP FL: displaces fluorescein MLL peptide from human menin. AID 1766. Fluorescence polarization, fluorescein-MLL peptide displacement from menin. FP activity change, % at 61.4 µM. 290,000 tested, under 10 active; active means well fitted curve in the direction sought with a large enough effect in the polarisation, not every such curve was filed as active; inconclusive means small, poorly fitted or top-dose-only effect, or effect the other way, or a change in a side signal; inactive means no such curve, though single readings can be large or run the other way; the % refers to the polarisation; further: % of control where 0% means no effect
KCNH2 3.1 block: KCNH2 3.1 (human) potassium channel inhibition. U2OS KCNH2 3.1, thallium flux FluxOr; hits give low values. activity change, % (tested at about 1.8 µM). 340,000 compounds, 0.95% hits. AID 720553;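 active means maximum activity change below -70%; inconclusive means maximum activity change from -70% to -50%; inactive means maximum activity change above -50%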;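 further: thallium influx rate constant from kinetic fluorescence after stimulation buffer; on the % scale 0 is the no-effect control and ±100 the full control effect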
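Measured as rate of thallium-driven FluxOr signal in transduced U2OS cells carrying the 3.1 channel, read kinetically for 2 min upon stimulation; values are rate constants scaled to DMSO control wells.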
Menin-MLL TR inh: inhibitors of human menin-MLL interaction, mutant MLL peptide; O00255; Menin + Texas Red MLL mutant peptide, fluorescence polarization; Potency, µM (doses to about 61.6 µM), for the others: at the highest dose FP activity change, negative = inhibition, hits mostly inhibitors; 270,000 compounds, 0.23% hits; active means well fitted inhibition curve with a large enough effect in the polarisation, with a control signal flat, not every such curve was filed as active; inconclusive means small, poorly fitted or top-dose-only effect, or effect the other way, or a change in a side signal; inactive means no such curve, though single readings can be large or run the other way; the % refers to the polarisation; further: potency means the concentration at half of the fitted maximal effect; % of control where 0% means no effect
The depositor's hits bear a star; ? = inconclusive; . = no result shown; [ ] = dose if it differs, or a comment. This is a sample that favours compounds with a hit; in the whole collection about 1.1% have one here.

SMILES | KCNH2 WT inh | CXXC DNA block | Menin MLL FP FL | KCNH2 3.1 block | Menin-MLL TR inh
O=c1cc(CSc2nnnn2-c2ccccc2)nc2sccn12 | -6 | 0% | -10 | -72* | 2%
O=C(O)CC1S/C(=N\N=C2CCCCCC2)N(c2ccccc2)C1=O (stereo not drawn) | -104* | -3% | 2 | 15 | .
COc1ccc(CN2C(=O)C(CC(=O)NC3CCCCC3)CC(C(=O)N(C)C)=C2C)cc1 (stereo not drawn) | -20 | . | . | 13 | .
Nc1c(-c2ccccc2)cnn1-c1ccccc1 | -2 | -4% | 5 | -9 | 14%
CC(C)C[C@@H](CSc1ccccc1)N1CCN(CCc2ccccc2)CCC1=O | -77* | 4% | -2 | -101* | -15%
CN(C)CCNS(=O)(=O)c1ccc(N2CCc3ccccc32)c([N+](=O)[O-])c1 | 2 | 17% | -9 | 7 | ?
COc1ccc(NC(C)C(=O)Nc2cccc(S(=O)(=O)N3CCOCC3)c2)cc1OC (stereo not drawn) | -6 | . | . | -3 | .
CC(C)CNC(C(=O)Nc1ccc([N+](=O)[O-])cc1Br)c1ccccc1 (stereo not drawn) | 5 | 10% | 0 | -3 | -10%
Cc1ccc(CNC(=O)COC(=O)Cn2nc(C)c([N+](=O)[O-])c2C)cc1 | -30 | 25% | 2 | . | 3%
COC(=O)N[C@@H](c1cccc(F)c1)[C@@H](C)[N+](=O)[O-] | . | . | -3 | . | -7%
Cc1ccc(OCCSc2nc(NC(C)C)nc(NC(C)C)n2)cc1 | -1 | 2% | 3 | -76* | -2%
O=C(CSc1nncn1-c1ccccc1)Nc1ccccc1 | -10 | -1% | 2 | 14 | 8%
O=C(COC(=O)/C=C/c1ccc(OC(F)F)cc1)Nc1cccc(S(=O)(=O)N2CCCC2)c1 | 10 | . | . | -85* | .
COc1ccccc1/C=C/C=N/NC(=O)c1ccc(=O)n(C)c1 | -8 | 11% | 9 | -93* | 16%
O=C(CSc1ccc(Cl)cc1)Nc1ccc(N2CCN(C(=O)c3ccc(Cl)cc3)CC2)cc1 | -133* | 2% | 2 | -89* | 1%
CCCNC(=O)OC[C@H]1O[C@@H](CCO/N=C2/C[C@@H](O)[C@@H](O)[C@@H]3[C@@H]4C(=O)N(CC)C(=O)[C@H]4CC[C@@H]23)C=C[C@@H]1Oc1ccc(OC)cc1 | . | . | -5[11.7 µM] | . | -22%[11.7 µM]
CCCN1CCC(=O)N(C(CSc2ccc(Br)cc2)c2ccccc2)CC1 (stereo not drawn) | . | . | -7 | . | -20%
C/C(=N\N=C\c1ccccc1F)c1nnn(-c2nonc2N)c1C | 20 | ? | 2 | -71* | ?
CCOc1ccc(CN(C)CC(=O)NCc2ccccc2)cc1 | 0 | 1% | 2 | -87* | .
Cc1ccc(Cl)cc1NC(=O)C(NS(=O)(=O)c1cccs1)c1ccccc1 (stereo not drawn) | -119* | -4% | 1 | -14 | 13%
CCN(CC)Cc1cc(Nc2c3ccccc3nc3c4ccccc4n(C)c23)cc(CN(CC)CC)c1O | -3 | . | . | -1 | .
NC(=O)C1(N2CCCCC2)CCN(C(=O)c2cc(COc3c(F)cccc3F)on2)CC1 | -9 | . | . | -13 | .
CCCN1CCC(=O)N([C@H](CSc2ccc(Br)cc2)Cc2ccccc2)CC1 | -89* | 4% | -3 | -101* | .
CC(C)=CCC/C(C)=C/CO/N=C1/C[C@@H](O)[C@@H](O)[C@@H]2[C@@H]3C(=O)N(c4cccc(Oc5ccccc5)c4)C(=O)[C@H]3CC[C@@H]12 | . | . | 3[11.7 µM] | . | -7%[11.7 µM]
OCC1(CCCc2ccccc2)CCN(C2CCSCC2)CC1 | 26 | -1% | -1 | 1 | -21%
SMILES | KCNH2 WT inh | CXXC DNA block | Menin MLL FP FL | KCNH2 3.1 block | Menin-MLL TR inh
O=C(CN1CCN(C/C=C/c2ccccc2)CC1)NCc1ccccc1 | . | -26% | -3 | -91* | -25%
CC(=O)c1ccc(NC(=O)C(C)N2CCN(C/C=C/c3ccccc3)CC2)cc1 (stereo not drawn) | 23 | -10% | -1 | ? | -5%
CC(C)Cc1nnc(NC(=O)CCS(=O)(=O)c2ccc(Cl)cc2)s1 | -7 | ? | 1 | -9 | 2%
CCN(C[C@H]1N[C@@](CC)(C(=O)OC)[C@H]2C(=O)N(C)C(=O)[C@@H]12)C(=O)COC | 3 | . | . | -1 | .
O=C(c1ccc(Cl)cc1)N1CCC(O)(CSc2ccc(Cl)cc2)CC1 | -28 | 0% | 0 | -89* | .
OC(CNC1CCCC1)COc1ccc(-c2ccccc2)cc1 (stereo not drawn) | -6 | 8% | -3 | -71* | ?
Cn1cc(Br)c(NC(=O)/C=C/C(=O)O)n1 | -6 | 14% | -1 | -122* | .
COc1ccc(Br)cc1S(=O)(=O)N1CCCc2ccccc21 | 4 | 6% | ? | 4 | 0%
COc1ccccc1N1CCN(C(=S)Nc2ccc3nc(N4CCOCC4)cc(C)c3c2)CC1 | 18 | -5% | 4 | -42 | 9%
COc1ccc(C(=O)NCc2nnc(SCC(=O)N3CCCCC3)o2)cc1 | -3 | 2% | 1 | -92* | -1%
O=C(CCN1CCN(C/C=C/c2ccccc2)CC1)Nc1ccc(Cl)cc1 | -38 | 2% | 3 | -99* | -1%
CC(C)(C)NC(=O)c1ccccc1NC(=O)C1CC(=O)N(C2CCCCC2)C1 (stereo not drawn) | 4 | -3% | 6 | -2 | 15%
CN(/N=C/c1ccc(-c2ccc([N+](=O)[O-])cc2)o1)c1ccccc1 | -38 | -20% | ? | -72* | ?
CCOC(=O)N1CCN(C(=O)CNS(=O)(=O)c2cccs2)CC1 | -9 | 1% | 0 | 1 | 14%
CCOc1cccc2cc(C(=O)Nc3cc(C)on3)c(=O)oc12 | 0 | 15% | 6 | -77* | -12%
COc1ccc(NC(=O)CNC(=O)C2CCCCC2)cc1OC | 3 | . | . | -3 | .
O=C(CSc1nc2ccccc2c(=O)n1CCCN1CCOCC1)Nc1ccc(Br)cc1 | 3 | . | . | ? | .
CC(C)N1C(=O)S/C(=C/c2ccc(Sc3nc4ccccc4[nH]3)o2)C1=O | -130* | 21% | ? | 3 | 3%
COC(=O)C(NC(=O)c1cccnc1Cl)C(C)C (stereo not drawn) | -120* | 3% | 3 | 8 | .
COc1cccc(/C=C/C(=O)OCC(=O)Nc2nnc(-c3ccccc3)o2)c1 | 10 | . | . | -3 | .
COc1ccc(-c2nc(CS(=O)(=O)CC(=O)NC3CCCCCC3)c(C)o2)cc1 | -102* | -1% | . | -4 | .
